# EP2 modulator: EP2 receptor modulators, cAMP readout, primary screen, cell-based, HTRF cAMP, PGE2 stimulation; EP2-expressing cells, cAMP HTRF FRET, PGE2 co-stimulation; 260,000 tested, 0.83% active; AID 940, 2007; induction, % at 25 µM;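 active = compounds whose cAMP rise, as percent of the full-agonist control response, exceeds 60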;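 also: rat C6 glioma line stably carrying human EP2 under a CMV promoter; the protocol text gives 20 µM as final concentration; 100% = response of wells given 1 µM PGE2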
# PGE2 EP2 inh: human EP2 receptor antagonists, primary screen, TR-FRET cAMP, C6 glioma cells; Prostaglandin E2 receptor EP2 subtype (Homo sapiens), P43116; inhibition, % at 25 µM; 260,000 tested, 0.52% active; C6 glioma cells expressing human EP2; cells stimulated with saturating PGE2; AID 1422, 2008;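 active = percent inhibition above 40 after rounding to a whole number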;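 also: rat C6 glioma host cells with rolipram phosphodiesterase inhibitor present; the protocol text gives 20 µM as final concentration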
# CHT block: inhibitors of human choline transporter CHT; CHT-expressing cells, membrane potential dye, choline response; hits give low values; B-score at 10 µM; 310,000 tested, 0.86% active; AID 488975, 2010;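 active = B-score over 3 SD under the library average, and starting fluorescence ratio not unusually high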;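 also: choline stimulus applied at its EC90 after an EC20 pre-addition; B-score computed on integrated fluorescence ratio after choline addition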
# Target sequence (Q9GZV3 whole entry, looked up): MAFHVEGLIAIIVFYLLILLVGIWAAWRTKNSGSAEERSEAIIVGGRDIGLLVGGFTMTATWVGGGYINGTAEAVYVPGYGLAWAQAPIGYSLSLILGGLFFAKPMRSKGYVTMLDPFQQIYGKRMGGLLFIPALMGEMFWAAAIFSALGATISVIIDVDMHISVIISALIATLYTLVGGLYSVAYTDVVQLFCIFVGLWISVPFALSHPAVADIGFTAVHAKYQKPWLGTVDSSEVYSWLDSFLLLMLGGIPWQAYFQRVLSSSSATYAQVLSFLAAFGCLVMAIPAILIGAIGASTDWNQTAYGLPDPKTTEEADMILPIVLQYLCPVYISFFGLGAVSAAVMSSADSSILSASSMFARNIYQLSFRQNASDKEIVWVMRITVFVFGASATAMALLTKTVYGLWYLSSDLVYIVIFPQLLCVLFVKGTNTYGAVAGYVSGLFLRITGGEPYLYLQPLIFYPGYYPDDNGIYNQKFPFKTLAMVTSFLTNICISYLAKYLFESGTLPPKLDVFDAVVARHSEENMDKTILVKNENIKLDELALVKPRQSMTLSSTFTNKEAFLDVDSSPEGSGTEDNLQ
# CHT allo act: CHT positive allosteric modulators, primary screen, cell-based, membrane potential dye, choline EC20; 310,000 tested, 0.49% active; B-score at 10 µM; CHT-expressing cells; hits give high values; LV-AA mutant CHT in HEK293 cells; AID 488977, 2010;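 active = initial fluorescence not abnormally high and integrated response B-score, plate-corrected, over 3 SD above library mean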
# Numbers without * were called inactive; i = inactive; nt = not tested or not shown; ! = a repeat was not active. The list is not random: actives were taken first. Their share in the collection is about 2.1%.
SMILES,EP2 modulator,PGE2 EP2 inh,CHT block,CHT allo act
CCN(CC)C(=O)C1(P(=O)(c2ccccc2)c2ccccc2)CCC1,21.2,9.7,i,i
Oc1ccc2ccccc2c1CN(Cc1c(O)ccc2ccccc12)C1CCCCC1,-11.5,54.9*,nt,nt
Nc1sc2c(c1C(=O)c1ccc(Br)cc1)CCC2,78.1*,9.5,nt,nt
CC(C)CCC[C@@H](C)[C@@H]1CC[C@@H]2[C@H]3CC[C@H]4C[C@@H](N)CC[C@]4(C)[C@@H]3CC[C@]21C,-16.7,40.5*,nt,nt
CCC(c1nnnn1C1CCCC1)N(Cc1ccccc1)Cc1cc2cc(OC)ccc2[nH]c1=O (configuration not stated),73.9*,15.3,nt,nt
COc1ccc(OC)c(-c2[nH]nc3c2C(c2c(F)cccc2Cl)C(C#N)=C(N)O3)c1 (configuration not stated),18.7,8.0,nt,nt
COc1ccccc1-c1cc(C(F)(F)F)nc(S(=O)(=O)CCCC(=O)N2CCOCC2)n1,17.0,13.2,-5.1*,i
CCN1C(=O)Nc2cccc3cccc1c23,nt,nt,i,i
COc1cccc(NC(=O)CSc2nnc(-c3ccccc3)n2C)c1,-44.8,23.0,nt,nt
CCCC(c1nnnn1Cc1ccco1)N(Cc1cc2ccc(C)c(C)c2[nH]c1=O)C1CCCCC1 (configuration not stated),60.2,10.7,nt,nt
CC1(C)CC(=O)C(C(C#Cc2ccccc2)C2=C(O)CC(C)(C)CC2=O)=C(O)C1,-31.3,39.4,i,i
Cc1ccc(NC(=O)c2cc(N3C(=O)C=CC3=O)ccc2N2CCOCC2)cc1Cl,-59.3,94.1*,i,i
COC(=O)CCCCCN1C(=O)/C(=C\c2ccncc2)SC1=S,-40.2,50.7*,i,i
COc1ccccc1NC1=C(NC(C)=O)C(=O)c2ccccc2C1=O,-29.6,2.3,nt,nt
Cc1ccc2cc(CN(Cc3ccco3)C(=O)NC3CCCCC3)c(=O)[nH]c2c1C,60.6*,5.5,i,i
COc1ccc(/C=C/C(=O)N2CCCc3ccccc32)cc1,26.6,4.7,i,i
COC(=O)c1ccc2c(c1)C(C)(C)C(/C=C/c1ccccc1O)=[N+]2C,-3.8,3.0,i,7.22*
COc1ccccc1C(=O)O/N=C(\c1ccccc1)c1ccncc1,-19.2,0.6,i,i
Cc1cc(C)c2cc(CN(Cc3ccco3)Cc3nnnn3C3CCCCC3)c(=O)[nH]c2c1,68.8*,7.6,nt,nt
CC1CN(c2nc3c(c(=O)[nH]2)CCN(Cc2ccc(Br)s2)C3)CC(C)O1 (configuration not stated),-17.1,nt,nt,nt
COc1ccc2c(c1)cc1n2CCN2CCCN=C12,-13.7,4.4,-6.23*,i
COC(=O)c1scc(C)c1N/N=C(\C)c1ccc(F)cc1,60.6*,3.7,i,i
O=c1oc2ccccc2cc1-c1nc2ccccc2o1,-18.0,4.1,i,i
Cc1cccc(N2CCN(c3nc4ccccc4n4cnnc34)CC2)c1C,62.6*,10.5,i,i
CSc1nc(=S)c2[nH]c(=S)[nH]c2[nH]1,23.6,44.5*,i,i
SMILES,EP2 modulator,PGE2 EP2 inh,CHT block,CHT allo act
Cc1cccc(C2(c3cccc(C)c3)CC2C(=O)Nc2ccc([N+](=O)[O-])cc2O)c1 (configuration not stated),60.8*,7.9,i,i
Cc1cccc2cc(C#N)c(N3CCCCC3)nc12,73.8*,11.5,nt,nt
NC(=O)C1CCN(C(=O)Cn2nc3c4ccccc4nc(Cc4ccccc4)n3c2=O)CC1,-12.2,5.2,nt,nt
CCN(CC)c1ccc(/C=c2\sc3nnc(-c4ccccc4Cl)n3c2=O)cc1,5.2,10.1,i,i
CCOC(=O)c1cc(C)sc1NC(=O)c1ccccc1Cl,71.5*,8.8,nt,nt
N#Cc1c(NC(=O)CN2C(=O)c3ccccc3C2=O)oc(-c2ccccc2)c1-c1ccccc1,nt,3.1,i,i
CCCn1c(SCC(=O)Nc2c(C)cccc2C)nnc1-c1ccncc1,-9.2,11.9,nt,nt
N#C/C(=C(/O)COc1ccccc1)c1nc2ccccc2s1,-30.2,5.7,i,i
Cc1sc(N)c(C(=O)c2ccc(Br)cc2)c1C,70.8*,14.4,nt,nt
COc1ccc(S(=O)(=O)N2CCCC(C(=O)Nc3ccc(C)c(Cl)c3)C2)cc1 (configuration not stated),-59.8,12.1,nt,nt
Cn1c(=O)c2c(SCc3ccccc3)nc(C3CC3)nc2n(C)c1=O,73.5*,4.6,i,i
O=C(N/C=N/OCc1ccc(Cl)cc1Cl)NOCc1ncc(C(F)(F)F)cc1Cl,61.1*,5.1,i,i
Cc1ccc(NC(=O)Cn2sc3nc(C)cc(C)c3c2=O)c(Cl)c1,-27.3,8.7,i,i
CC1CCCN(C(=O)CSc2nnc3n(Cc4ccccc4F)c4ccccc4n23)C1 (configuration not stated),15.9,13.6,nt,nt
C(=N\n1c2ccccc2c2ccccc21)/c1ccccc1,43.0,3.3,i,i
COc1ccccc1-c1cc(C(=O)Nc2cccnc2)no1,-17.5,nt,i,11*
CCOc1ccc(NC(=O)CSc2nnc(-c3cccnc3)n2CC)cc1,-50.7,12.8,nt,nt
CCc1cc2ccccc2nc1SCC(=O)Nc1ccc(S(=O)(=O)N(C)C)cc1,56.8,8.0,nt,nt
CC(C)OC(=O)CSc1nnc(COc2ccc(C(C)C)cc2)o1,26.3,7.0,nt,nt
CCOc1ccccc1NC(=S)Nc1ncccc1C,26.3,41.4*,i,i
c1ccc(CNc2nc(NCc3ccccc3)c3ccccc3n2)cc1,-54.1,95.5*,i,i
CCn1c(=S)[nH]c2scc(-c3cccs3)c2c1=O,-17.2,70.3*,nt,nt
Cc1ccc(F)c(NC(=O)CSc2nc(-c3ccco3)cc(C(F)(F)F)n2)c1,-98.3,5.6,nt,nt
CCOC(=O)c1cc(-c2ccccc2)sc1NC(=O)CC,22.6,7.5,i,i
CN1CCN(c2nc3c(c(=O)n(C)c(=O)n3C)n2Cc2ccccc2)CC1,nt,nt,i,i
SMILES,EP2 modulator,PGE2 EP2 inh,CHT block,CHT allo act
CCCN1C(=O)c2ccccc2NC1c1ccc(Cl)c(Cl)c1 (configuration not stated),nt,nt,i,7.28*
O=C(c1ccc2c(c1)OCO2)[C@H]1CCCN(C(=O)c2n[nH]c3c2CCCC3)C1,-75.8,3.6,nt,nt
CCc1cc(C(=O)OC)c(NC(=O)C2CC(=O)NN2Cc2ccccc2)s1 (configuration not stated),63.3*,7.3,i,i
COc1ccc2c(c1OC)C(=O)O[C@@H]2[C@H]1c2c(cc3c(c2OC)OCO3)CCN1C,61.3*!,10.2,i,i
CCOC(=O)C1CCN(C(c2cc3c(C)ccc(C)c3[nH]c2=O)c2nnnn2CCOC)CC1 (configuration not stated),-18.2,16.0,nt,nt
Cc1sc2ncn(CC(=O)NC3CCCCC3)c(=O)c2c1-c1ccc(F)cc1,8.8,9.1,nt,nt

# Screens as filed in PubChem BioAssay.
